Measured values reported in PubChem BioAssay AID1467 (National Center for Advancing Translational Sciences (NCATS), 2008).
The campaign covered roughly 230,000 compounds. Fewer than 10 were called active. The call rests on the fitted dose curve; in most records, active means well fitted curve in the direction sought with a large enough effect; inconclusive means small, poorly fitted or top-dose-only effect, or effect the other way, or another doubt; inactive means no such curve, though single readings can be large or run the other way. Only a sample is shown.

molecular target: Alpha-galactosidase A (Homo sapiens) (UniProt P06280); assay: qHTS Assay for Inhibitors of Human alpha-Galactosidase at pH 4.5.;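 further: 0% = full activity with enzyme and -100% = basal without enzyme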; details: purified enzyme, 4-MU-alpha-Gal fluorescence; series mostly up to 105 µM
Text: NIH Chemical Genomics Center [NCGC]
NIH Molecular Libraries Probe Production centers Network [MLPCN]
Assay Submitter (PI): Wei Zheng
Alpha-galactosidase is a homodimeric glycoprotein that hydrolyzes the terminal alpha-galactosyl moieties from glycolipids and glycoproteins. Deficiency of this enzyme results in Fabry Disease with progressive accumulation of globotriaosylceramide and other glycosphingolipids in vascular endothelial cells that causes renal failure, myocardial infarction and stroke, and premature death in patients. It has been reported that the improper folding and trafficking of alpha-galactosidase resulting from the genetic mutations may account for a significant numbers of Fabry patients. […] We optimized this alpha-galactosidase assay in 1536-well plate format for identifying the novel small molecule inhibitors with the structures other than the sugar analogs in order to develop the new pharmacological chaperones. Although this assay has the same protocol as PubChem AID 992, this is a separate project and, therefore, is published as a separate assay
NCGC Assay Protocol Summary:
This is a fluorogenic enzyme assay with 4-Methylumbelliferyl alpha-D-galactopyranoside as the substrate and human […] as the enzyme preparation. Upon the hydrolysis of this fluorogenic substrate, the resulting product, […]. 4-Methyllumbelliferone, can be excited at 365 nm and emits at 440 nm. This fluorescence which can be detected by a standard fluorescence plate reader. Data were normalized to the controls for basal activity (without enzyme) and 100% activity (with enzyme). In the AC50 values were determined from concentration-response data modeled with the standard Hill equation.
Assay buffer: 50 mM citric acid (titrated with potassium phosphate to pH 4.5), 0.005% Tween-20, pH 4.5. (pH 4.5 is an optimal condition for this enzyme assay)
1536-well assay protocol for the human alpha-galactosidase:
(1) Add 2 ul/well of enzyme (12 nM final)
(2) Add 23 nL compounds in DMSO solution. The final titration was 0.7 nM to 77 uM.
(3) Add 1 ul of substrate (400 uM final)
(4) Incubate at room temperature for 20 min.
(5) Add 2 ul stop solution (1M NaOH and 1M Glycine mixture, pH 10)
(6) Detect the assay plate in a ViewLux plate reader (PerkinElmer) with Ex=365 nm and Em=440nm.
Keywords: MLSMR, MLPCN, NIH Roadmap, qHTS, NCGC, : Alpha-galactosidase, Fabry Disease, pharmacological chaperone, chaperone therapy

Alpha-galactosidase A (Homo sapiens), sequence (P06280 whole entry, looked up): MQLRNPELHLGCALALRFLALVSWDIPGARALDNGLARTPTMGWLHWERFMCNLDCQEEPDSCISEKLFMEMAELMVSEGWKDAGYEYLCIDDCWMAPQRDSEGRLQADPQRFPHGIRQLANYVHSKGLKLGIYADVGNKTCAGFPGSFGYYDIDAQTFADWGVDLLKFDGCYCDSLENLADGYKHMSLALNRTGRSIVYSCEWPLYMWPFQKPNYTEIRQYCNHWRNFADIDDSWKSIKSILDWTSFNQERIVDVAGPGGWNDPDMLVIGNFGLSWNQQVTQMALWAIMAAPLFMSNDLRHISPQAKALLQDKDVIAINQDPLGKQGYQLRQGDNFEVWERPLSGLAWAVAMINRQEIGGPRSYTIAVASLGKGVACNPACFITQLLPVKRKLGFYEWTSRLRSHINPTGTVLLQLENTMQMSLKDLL

Activity change, negative = inhibition, inactive:
C=CC(C1=CC(=O)C=CC1=O)c1ccc(O)cc1 (configuration not stated)
Cc1nc(NC(=O)C2CCCCC2)sc1C
c1ccc(CN=C2Nc3ccccc3CS2)nc1
O=C(CSc1nnc(-c2ccncc2)n1-c1ccc(Cl)cc1)Nc1ccc(C(=O)O)cc1
C[C@H]1Cc2c(-c3ccccc3)nc3c(c2CO1)CN(C(=O)C1CC1)CC3
O=c1c2c(nc3cc(-c4cccc(Cl)c4)[nH]n13)CCCC2
CC(C)C1=CC2=CC[C@H]3[C@](C)(C(=O)O)CCC[C@]3(C)C2CC1 (some centres not stated)
COc1ccc(CCNC2=CC(=O)CC(C)(C)C2)cc1
O=C(CC(=O)N/N=C\c1cccc(Cl)c1Cl)NCc1ccccc1
COc1cc(NC(=O)c2cncc(-c3ccc(C#N)cc3)c2)cc(C(=O)Nc2cccc(C(F)(F)F)c2)c1
COc1cccc(-c2cc(=O)c3cc(NC(=O)c4ccc(C)cc4)ccc3[nH]2)c1
Cc1nc(-c2ccc(Cl)cc2)sc1C1(C)CC(c2ccccc2F)=NO1 (configuration not stated)
COc1ccc(/C=C2\NC(=O)[C@@H]3Cc4ccccc4CN3C2=O)cc1
CC(C)Cc1nc(Nc2ccc(S(=O)(=O)N3CCCC3)cc2)c2nnn(Cc3ccccc3)c2n1
NC(=O)COc1ccc(C23CC4CC(CC(C4)C2)C3)cc1
COc1ccc(OC)c(S(=O)(=O)Nc2cccc(-c3ccc4nncn4n3)c2)c1
COC(=O)C1=C(C(=O)OC)C(c2cc([N+](=O)[O-])ccc2O)c2sc(=O)[nH]c2S1 (configuration not stated)
CCCCNS(=O)(=O)c1ccc2nc(SCC(=O)Nc3cc(C)cc(C)c3)[nH]c2c1
CCOC(=O)C1=C(C)c2ccccc2OC1C(=O)OCC (configuration not stated)
O=C(COc1cc(Cl)c(Cl)cc1Cl)NC(=O)NC1CCCC1
COc1ccc(-c2c(C)cc3oc(=O)cc(-c4ccccc4)c3c2C)cc1C=O
CCCCCCCCCCCCN1C(=O)CSC1c1cccnc1 (configuration not stated)
C=C(C(C)=O)C(O)c1ccc([N+](=O)[O-])cc1 (configuration not stated)
C=CCOC(=O)NC(c1ccc(F)c(F)c1)C(C(=O)COC)C(=O)OC (configuration not stated)
COc1ccc(-c2nc3c(c4c2C[C@H](c2ccccc2)OC4)CN(C(=O)c2cccnc2)CC3)c(C)c1
COC(=O)C1(C(C)=O)CC2=CC[C@H]3C(=O)N(c4ccccc4)C(=O)[C@H]3[C@@H]2Cc2ccccc2[C@@H]1C[N+](=O)[O-] (some centres not stated)
Cc1cccc(-c2nc3ccccc3c(=O)n2NC(=O)Cc2ccc(Cl)cc2)c1
O=C(NCc1ccco1)O[C@@H]1C(=O)c2cc(Br)ccc2O[C@H]1c1ccc2c(c1)OCO2
O=C(O)CC(Cc1ccccc1)C(=O)Nc1ccc([N+](=O)[O-])cc1 (configuration not stated)
OC[C@H]1O[C@@H](n2cnc3c(N[C@H]4CC5CCC4C5)ncnc32)[C@H](O)[C@@H]1O (some centres not stated)
COc1cccc([C@@H]2Oc3ccc(Br)cc3C(=O)[C@H]2OC(=O)NCCc2ccc(OC)c(OC)c2)c1
CCOC(=O)C1C/C(=C\C(C)=O)c2cccc(C(F)(F)F)c2O1 (configuration not stated)
C/C(Nc1ccc2oc(=O)ccc2c1)=C1/C(=O)CC2[C@@H]1C2(C)C (some centres not stated)
O=C(NNC(=S)NC1CC2CCC1C2)c1ccc(Cl)cc1 (configuration not stated)
COc1cc(NC(=O)c2ccc3c(c2)OCO3)ccc1NC(=O)c1cccs1
CC(=O)Nc1ccc(NC(=O)CSc2ncnc3c2cnn3Cc2ccccc2)cc1
C=C1c2cccc(OC)c2O[C@H](C(=O)OCC)[C@@H]1CCCCCC
C=CCn1c2ccccc2c2nnc(SCc3[nH]c(=O)[nH]c3C(=O)CCCCC(=O)OCC)nc21
O=C(COC(=O)CNC(=O)c1ccccc1F)NCC(F)(F)F
COC(=O)C1=C(C(=O)OC)[C@@H]2N(C)c3ccccc3[C@@]23C[C@@H](C(=O)OC)N(S(=O)(=O)c2ccc(Br)cc2)C3=N1
O=C(NCCCN1CCOCC1)c1cc2c(s1)CCC2
CCOc1ccc(C2NC(=S)NC3=C2CCc2ccccc23)cc1 (configuration not stated)
COc1cc(OC)c2c(-c3cccc(-c4cccc(N)c4)c3)cc(=O)oc2c1
Cc1ccc(NC(=O)O[C@@H]2C(=O)c3cc(Br)ccc3O[C@H]2c2ccc3c(c2)OCO3)cc1Br
CC1=C(C)CC(C(=O)NNC(=O)c2ccccc2O)C(C(=O)O)C1 (configuration not stated)
O=S(=O)(Cc1noc(-c2ccc(OC(F)(F)F)cc2)n1)c1ccc(F)cc1
COc1cc(CNCCN(C)C)ccc1OCc1c(F)cccc1Cl
Clc1ccc(-c2csc(-c3ccncc3)n2)cc1
CCOc1cc(N2CCOCC2)c(OCC)cc1NC(=O)c1ccc(C)s1
NC1CCN(O)C1=O (configuration not stated)
COc1ccc(S(=O)(=O)N(C)C)cc1NC(=O)CSc1ncccn1
O=C(COc1ccccc1)N1CCN=C1SCc1cccc(F)c1
CC(=O)/C(C)=N/O
CCO[C@H]1OC(C(=O)N2CCN(Cc3ccccc3)CC2)=C[C@@H](c2cn(C(C)=O)c3ccccc23)[C@@H]1CCCO
C=C/C1=C/Cc2ccccc2[C@H](C[N+](=O)[O-])C(C(=O)OC)(C(=O)OC)C1
NNC(=O)c1oc2nc(-c3ccccc3)cc(-c3ccco3)c2c1N
S=C(NCCCc1cnc[nH]1)NCCCN(Cc1ccc(Cl)c(Cl)c1)c1ccc(Br)cn1
Cc1cccc([C@H]2[C@@H]3C=CC[C@@H](C)[C@@H]3C(=O)N2Cc2ccccc2)c1
CCN(CCn1cccn1)C(=O)CC1C(=O)NCCN1Cc1cccc(OC)c1OC (configuration not stated)
O=[N+]([O-])c1ccc(N2CCNCC2)cc1NCc1cccnc1
S=C(NNC(=S)NC1CC2C=CC1C2)NC1CC2C=CC1C2 (configuration not stated)
COC(=O)N1C(/C=C/C=C/c2ccc(OC)cc2)=Cc2ccccc2C1CC(C)=O (configuration not stated)
COc1ccc(C(=O)COC(=O)c2nn(C)c(=O)c3ccccc23)c(OC)c1
COc1cccc(NC(=S)NCc2ccco2)c1
Cn1c(SCC(=O)NC2CCCCC2)nnc1-c1ccc(N)cc1
COC(=O)C1=C(C(=O)OC)[C@@H]2N(C)c3ccccc3[C@@]23C[C@@H](C(=O)OC)N(S(=O)(=O)c2cccs2)C3=N1
CN1CCC(=NNC(=O)CN(c2cccc(Cl)c2)S(C)(=O)=O)CC1
NC(=O)CC(NC(=O)Cc1cccc2ccccc12)c1ccc(NCc2cc(F)ccc2F)c([N+](=O)[O-])c1 (configuration not stated)
N#Cc1cccc(CS(=O)(=O)c2nnnn2-c2cc(C(F)(F)F)cc(C(F)(F)F)c2)c1
Cc1cc(C(=O)COC(=O)CNC(=O)c2ccc(F)cc2)c(C)n1Cc1ccco1
OCCC1CN(Cc2ccc3nsnc3c2)CCN1C1CCCCC1 (configuration not stated)
Cc1cc(C)cc(N(CC(=O)NCCSCc2ccco2)S(C)(=O)=O)c1
CC1CCN(c2c(NCc3ccc(C(=O)NCc4ccccc4)cc3)c(=O)c2=O)CC1
CNC(=O)c1ccc(NC(=O)c2cccc(C(F)(F)F)c2)cc1
Nc1ccc(OCC(O)C[n+]2ccc(CCS(=O)(=O)[O-])cc2)cc1 (configuration not stated)
Cc1cccc2c1N(CCOc1ccccc1)C(=O)C2=O
CN1C(=O)/C(=C\c2ccc(-c3ccccc3)o2)SC1=S
C/C(=N\NC(=O)c1cccc(N2CCCC2=O)c1)c1ccc(N)cc1
CC(C)(C)Nc1c(-c2cccs2)nc2ccccn12
Cc1csc(-c2coc3cc(O[C@@H]4O[C@H](CO)[C@@H](O)[C@@H](O)[C@H]4O)ccc3c2=O)n1
c1ccc2c(c1)CSc1sccc1C2=C1CCNCC1
CC(=O)CC(c1ccccc1)C1C(=O)Oc2ccccc2C1=O (configuration not stated)
COC(=O)C1=C(C(=O)OC)[C@@H]2N(Cc3ccccc3)c3ccccc3[C@@]23C[C@@H](C(=O)OC)N(S(=O)(=O)c2ccc(C(F)(F)F)cc2)C3=N1
O=C(NCCN1CCOCC1)c1ccc2c(c1)N(Cc1ccc(Cl)cc1)CCS2
C/C=C(\C)C(=O)OC1C(OC(=O)C2(C)OC2C)c2cc3ccc(=O)oc3cc2OC1(C)C (configuration not stated)
CNC(=S)N1CCC(NC(=O)C(Cc2ccc(F)cc2)NC(C)=O)CC1 (configuration not stated)
Cc1oc2cc([N+](=O)[O-])c(O)c([N+](=O)[O-])c2c1C(=O)c1ccc(Br)cc1
CCc1ccc(NC(=O)C(=O)N/N=C(\C)CC(=O)NCCOC)cc1 3.4% [at 21.1 µM]
CCOc1ccc(NC(=O)c2ccc(CSc3nnnn3C)cc2)cc1
COC(=O)C1=C(C(=O)OC)[C@@H]2Nc3ccccc3[C@@]23C[C@@H](C(=O)OC)N(S(=O)(=O)c2ccc([N+](=O)[O-])cc2)C3=N1
COc1ccc(Nc2ncnc3ccc(OC)cc23)cc1
C[N+]1(CC(O)COc2ccccc2)CCN(C(=O)c2ccc([N+](=O)[O-])cc2)CC1 (configuration not stated)
C/C=C(\C)C(=O)O[C@H]1CC(C)=C2C(=O)C=C(C)C2[C@@H]2OC(=O)[C@@](C)(OC(=O)C=C(C)C)C21 (some centres not stated)
Cc1nc(SCc2ccc(F)cc2)c([N+](=O)[O-])[nH]1
C=CCN1C(=O)C(Cc2ccc(OCC)cc2)SC1=Nc1ccc(C(=O)O)cc1 (configuration not stated)
Cc1ccc(C)c(-n2nnnc2SCC(=O)c2c(N)n(C)c(=O)n(C)c2=O)c1
COc1ccc2c(c1)O[C@@H](c1ccc3c(c1)OCO3)[C@H](OC(=O)NCc1ccco1)C2=O
